# NPR1 antag – human Npr1 receptor antagonism. P16066. HEK293 hNpr1 GloSensor cGMP, ANP-stimulated luminescence. Potency, µM (titrated, usually from 46.3 µM), for inactives: at the highest dose activity change, negative = inhibition, hits mostly inhibitors. 76,000 tested, 1.6% active; note: % is set by controls: 0 for no effect and ±100 for the full control effect; nearly all actives have a fitted effect of over 60% in size
#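 HEK293 cells stably expressing human Npr1 and cGMP GloSensor pGS-40F, loaded 2 h with 2% GloSensor reagent, given compound 30 min at room temperature. Luminescence read before and 20 min after 0.1 nM hNppA.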
# HEK cytotox – kills HEK 293 cells; HEK 293 viability, ATP luminescence (CellTiter-Glo), 48-72 h; Potency, µM (doses to about 115 µM), inactives show at the highest dose activity change, negative = cytotoxicity, hits mostly inhibitors; 94,000 tested, 6.6% active; AID 1345083; active = well fitted curve in the direction sought with a large enough effect; inconclusive = small, poorly fitted or top-dose-only effect, or another doubt; inactive = no such curve, though single readings can be large; an effect the other way counts as inactive or inconclusive; note: % is set by controls: 0 for no effect and ±100 for the full control effect; nearly all actives have a fitted effect of over 60% in size
#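 Luminescence from cellular ATP, measured with CellTiter-Glo, indicates HEK 293 viability. Cells plated at 250 cells/well are treated with compound for 48 or 72 hr at 37 degree Celsius before reagent addition.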
# 3T3 cytotox – kills NIH 3T3 cells; NIH 3T3 viability, CellTiter-Glo ATP luminescence, 48-72 h; Potency, µM (top dose mostly 96.7 µM), for the others: top-dose activity change, negative = cytotoxicity, actives largely listed as inhibitors; 94,000 tested, 4.3% active; active = well fitted curve in the direction sought with a large enough effect; inconclusive = small, poorly fitted or top-dose-only effect, or another doubt; inactive = no such curve, though single readings can be large; an effect the other way counts as inactive or inconclusive; note: % is set by controls: 0 for no effect and ±100 for the full control effect; nearly all actives have a fitted effect of over 55% in size
#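 Viability of NIH 3T3 cells after 48 or 72 hr compound treatment at 37 °C was assessed by CellTiter-Glo, with luminescence imaged following a 10 min room-temperature step.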
# FLuc inh – inhibitors of firefly (Photinus pyralis) luciferase; P08659; purified P. pyralis luciferase, luminescence, biochemical; Potency, µM (doses to about 115 µM), usual class: inhibitors; 76,000 tested, 2.5% active; active = well fitted curve in the direction sought with a large enough effect; inconclusive = small, poorly fitted or top-dose-only effect, or another doubt; inactive = no such curve, though single readings can be large; an effect the other way counts as inactive or inconclusive; note: % is set by controls: 0 for no effect and ±100 for the full control effect; nearly all actives have a fitted effect of over 65% in size
#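 Biochemical qHTS: compound (6-point titration) added to 10uM D-luciferin plus 10uM ATP in Tris acetate pH 7.5 buffer with Mg, Tween-20 and BSA, then purified enzyme at 10nM; light output imaged.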
# Npr1 antag conf – hNpr1 antagonism, confirmation assay | shares compounds with NPR1 antag | HEK293 hNpr1 cGMP GloSensor luminescence, ANP-stimulated | Potency, µM (top dose mostly 57.6 µM), without a hit: at the top dose activity change, negative = inhibition, actives largely listed as inhibitors | 1,400 tested, 76% active | AID 1347044; note: nearly all actives have a fitted effect of over 70% in size
# Npr2 selectivity – hNpr2 antagonism, selectivity versus Npr1; shares compounds with NPR1 antag; HEK293 hNpr2 GloSensor cGMP luminescence, CNP-stimulated; Potency, µM (highest dose often 57.6 µM), for inactives: at the highest dose activity change, negative = inhibition, most hits filed as inhibitors; 1,400 tested, 67% active; AID 1347046; note: nearly all actives have a fitted effect of over 70% in size
# FLuc inh counter – FLuc enzyme inhibition, Npr1 counter-screen; purified FLuc enzyme, luminescence, Km substrate; shares compounds with NPR1 antag; 1,400 tested, 0.7% active; Potency, µM (titrated, usually from 57.6 µM), without a hit: top-dose activity change, negative = inhibition, hits mostly inhibitors; AID 1347047; active = well fitted curve in the direction sought with a large enough effect; inconclusive = small, poorly fitted or top-dose-only effect, or another doubt; inactive = no such curve, though single readings can be large; an effect the other way counts as inactive or inconclusive; note: series mostly up to about 58 µM; 0% is about no effect
# GloSensor cGMP – reduces cGMP signal in GloSensor control cells; shares compounds with NPR1 antag; Potency, µM (doses to about 57.6 µM), for the others: top-dose activity change, negative = inhibition, actives largely listed as inhibitors; AID 1347051; HEK293 GloSensor cGMP, SNP-stimulated, luminescence; 1,400 tested, 69% active; note: % is set by controls: 0 for no effect and ±100 for the full control effect; nearly all actives have a fitted effect of over 70% in size
# * = called active by the depositor; i = inactive; ? = inconclusive; . = no result shown; [ ] = remark or other dose. This is a sample that favours compounds with a hit; in the whole collection about 11% have one here. Unless noted, calls come from the whole dose curve. Potency is the fitted concentration of half-maximal effect.
SMILES,NPR1 antag,HEK cytotox,3T3 cytotox,FLuc inh,Npr1 antag conf,Npr2 selectivity,FLuc inh counter,GloSensor cGMP
COc1ccc(C(=O)N2CCCN(c3cc(-c4ccccc4)[nH]n3)CC2)c(OC)c1,?,40µM*,-19%,i,24µM*,?,2%,24µM*
Cc1cc(C)cc(NC(=O)c2ccc3c(c2)N(C)C2CCCCCN2C3=O)c1 (stereo not drawn),0%,?,-25%,i,.,.,.,.
CC1=NS(=O)(=O)N(C)C=C1C(=O)OCc1nc(C2CC2)no1,-5%,-3%,-3%,i,.,.,.,.
O=C(c1ccc(C(F)(F)F)cc1)N1CCn2c(nn(-c3ccncc3)c2=O)C1,?,?,?,i,24µM*,?,4%[86.2 µM],22µM*
CC1(COCC2CC2)COc2ccc(C(=O)Nc3cccnc3)cc2N1 (stereo not drawn),?,?,-24%[138 µM],?,-30%[86.2 µM],-26%[86.2 µM],-18%[86.2 µM],-21%[86.2 µM]
COc1ccc(C2(c3nc(C4CC(=O)N(C5CCCCC5)C4)no3)CC2)cc1 (stereo not drawn),-24%,?,?,i,.,.,.,.
COC(=O)N1CCCN(c2nc3ncccc3o2)CC1,1%[70.6 µM],1%[172 µM],-5%[138 µM],i,.,.,.,.
Cc1ccc(C(=O)N2CCN(C(=O)c3nnn4c3COC(c3ccc(Cl)cc3)C4)CC2)c(C)c1 (stereo not drawn),?,?,?,i,22µM*,24µM*,2%,22µM*
COc1ccccc1-c1cc(-c2cccnc2)nc2c(C)noc12,2%[70.6 µM],-23%[172 µM],?,i,.,.,.,.
CCOc1ccc(S(=O)(=O)N2CCC3(CC2)CN(C)CC3COC)cc1 (stereo not drawn),-21%,?,?,i,.,.,.,.
COc1ccc(CN2CCCCC23Cc2ccccc2CNC3=O)c(OC)n1 (stereo not drawn),.,?,?,.,?,17µM*,-1%,4%
COc1ccccc1-c1cc(C(=O)N2CCOCC2)nn2cccc12,.,-12%,-7%,.,.,.,.,.
CC(=O)c1c(C)nn(CC(=O)N2CCn3nc(Cc4ccccc4)cc3C2)c1C,11µM*,?,-34%,i,22µM*,19µM*,-1%,14µM*
COc1ccc(-c2noc(CC3CCN(C(=O)Cc4ccccc4OC)CC3)n2)cc1,?,?,?,i,22µM*,19µM*,3%,22µM*
O=C(NCc1cccnc1)c1cc(-c2ccccc2F)cc2c1OCCN2Cc1cccnc1,-22%,?,?,i,.,.,.,.
c1ccc(CCCN[C@H]2CO[C@H]3[C@@H]2OC[C@@H]3n2cc(-c3ccccc3)nn2)cc1,10µM*,?,?,i,16µM*,20µM*,0%[86.2 µM],16µM*
COCCNC(=O)c1nc(-c2ccccc2OC)c2cnccn12,1%[70.6 µM],?,?,i,.,.,.,.
O=C(Cc1ccc(F)cc1)N1CCC(Cc2nc(-c3ccc(F)cc3)no2)CC1,13µM*,?,?,i,14µM*,14µM*,3%,11µM*
NC1CCCCN(C(=O)CCn2cc(Cl)cn2)C1 (stereo not drawn),5%,-2%,1%,i,.,.,.,.
CC(C)CCN1CCC(Cc2ccc(C(=O)NC3CC3)cc2)CC1,-3%,?,?,i,.,.,.,.
COc1cccc(-c2noc(CC3CCN(C(=O)c4cccc(Cl)c4)CC3)n2)c1,8.9µM*,?,?,i,7.7µM*,11µM*,-12%,7.7µM*
COc1ccccc1OCCNC(=O)C1CCc2ncc(-c3ccc(F)cc3)n2C1 (stereo not drawn),?,?,-22%,i,19µM*,19µM*,0%,-16%
Cc1cc(C(=O)N2CCC(F)(c3nc(-c4ccncc4)no3)CC2)n(C)n1,11µM*,?,-26%,i,27µM*,31µM*,2%,27µM*
COC(=O)CNC(=O)C1CCN(c2nccc(Nc3ccccc3OC)n2)CC1,.,-19%,-24%,.,.,.,.,.
COc1ccc(C(=O)N2CCC3(CC2)NC(=O)N(Cc2ccc(F)cc2)C3=O)cc1F,13µM*,?,?,i,19µM*,22µM*,3%,22µM*
SMILES,NPR1 antag,HEK cytotox,3T3 cytotox,FLuc inh,Npr1 antag conf,Npr2 selectivity,FLuc inh counter,GloSensor cGMP
Cc1ccc(CNC(=O)N2CCC3(CC2)CC(C(=O)N2CCOCC2)N(C)C3)cc1 (stereo not drawn),-7%,-5%,-22%,i,.,.,.,.
COC1CN(c2cccc(F)c2)C12CCN(C(=O)C1CCC1)CC2 (stereo not drawn),3%,?,-19%,i,.,.,.,.
COc1ccc(CC(=O)NC2CCCN(c3cc(-c4ccc(Cl)cc4)[nH]n3)C2)cc1OC (stereo not drawn),11µM*,22µM*,?,i,24µM*,15µM*,1%,24µM*
O=C1CCCCC(CNC(=O)c2cn[nH]c2-c2ccc(F)cc2)N1 (stereo not drawn),.,-3%,-9%,.,.,.,.,.
COc1ccc(NC(=O)Cn2c(N3CCN(c4ccccc4)CC3)nc(C)cc2=O)cc1Cl,-15%,?,?,i,.,.,.,.
COc1cc(C(=O)N2CCC(Cc3nc(-c4ccc(F)cc4)no3)CC2)cc(OC)c1OC,13µM*,?,?,i,14µM*,19µM*,-1%,15µM*
O=C(COc1ccc(Cl)cc1)N1CCC(Cc2nc(-c3ccccc3)no2)CC1,14µM*,40µM*,?,i,12µM*,14µM*,-2%,12µM*
CN1CC[C@H](N(Cc2ccccc2)C(=O)CC2CCCC2)C[C@H](O)C1,.,-26%,?,.,.,.,.,.
CCN(CC)C(=O)N1CC(Oc2ccc(-c3nc(C)no3)cc2)C1,16µM*,?,?,i,24µM*,?,0%,?

# High-throughput results (PubChem BioAssay)
